Data reported in PubChem BioAssay (Tox21).
Values joined by “and” are separate entries in the source; they are usually repeats but may differ in a detail not shown here. Equal values may be shown once. Records with an inconclusive call do not appear. Active and inactive are the calls of the source. Unless noted, the call rests on the fitted dose curve; in most records, active means well fitted curve in the direction sought with a large enough effect in the repeat runs; inconclusive means weak or mixed curves; inactive means no such curve, though single readings can be large; an effect the other way counts as inactive or inconclusive.

Legend:
[1] = qHTS assay to identify small molecule antagonists of the thyroid receptor (TR) signaling pathway - cell viability counter screen (AID 743064); further: nearly all actives have a fitted effect of over 50% in size
Outline: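 GH3.TRE-Luc rat pituitary cells carrying a TRE-luciferase reporter were treated with compound plus 1 nM T3 (final) for 23.5 h at 37 °C. Viability was then read in the same wells by CellTiter-Fluor fluorescence after a further 30 min.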

[2] = qHTS assay to identify small molecule antagonists of the thyroid receptor (TR) signaling pathway (AID 743065); further: series mostly up to about 70 µM; nearly all actives have a fitted effect of over 55% in size
Outline: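 GH3.TRE-Luc rat pituitary cells (two TREs driving luciferase) were dosed with compound, then stimulated with 1 nM T3 (final) for 23.5 h at 37 C. ONE-Glo luminescence was the read-out, with CellTiter-Fluor fluorescence as the cytotoxicity counter-screen.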

[3] = test system: thyroid hormone receptor (rat, GH3 cells); experiment: qHTS assay to identify small molecule agonists of the thyroid receptor (TR) signaling pathway (AID 743066; calls by dose curve; further: potency means the concentration at half of the fitted maximal effect)
[4] = target: Estrogen receptor (Homo sapiens) (UniProt P03372); experiment: qHTS assay to identify small molecule antagonists of the estrogen receptor alpha (ER-alpha) signaling pathway (AID 743069; active means well fitted curve in the direction sought with a large enough effect in the signal ratio in the repeat runs, not every such curve was filed as active; the % refers to the signal ratio)
Outline: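 HEK293 ER-alpha-UAS-bla GripTite cells, held overnight in 2% charcoal-stripped FBS, 5,000 cells/well, preincubated 4 h, then compound plus 17beta-estradiol for 18 h at 37C. Beta-lactamase read by LiveBLAzer B/G FRET substrate, 2 h at room temperature.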

[5] = qHTS assay to identify small molecule antagonists of the estrogen receptor alpha (ER-alpha) signaling pathway - cell viability counter screen (AID 743074; calls by dose curve;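 further: HEK293 cells carrying ER-alpha-UAS-bla reporter stimulated with 17beta-estradiol; nearly all actives have a fitted effect of over 45% in size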)
[6] = target: Estrogen receptor (Homo sapiens) (UniProt P03372); experiment: qHTS assay to identify small molecule agonists of the estrogen receptor alpha (ER-alpha) signaling pathway (AID 743075; calls by dose curve)
[7] = target: Estrogen receptor (Homo sapiens) (UniProt P03372); experiment: qHTS assay to identify small molecule agonists of the estrogen receptor alpha (ER-alpha) signaling pathway using the BG1 cell line (AID 743079); further: nearly all actives have a fitted effect of over 20% in size; further: potency means the concentration at half of the fitted maximal effect
[8] = qHTS assay to identify small molecule antagonists of the estrogen receptor alpha (ER-alpha) signaling pathway using the BG1 cell line (AID 743080; calls by dose curve;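 further: BG1 cells stimulated with 17beta-estradiol alongside compound; series mostly up to about 70 µM; nearly all actives have a fitted effect of over 25% in size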)
Outline: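 Readout is ONE-Glo luminescence, taken 30 min at room temperature after reagent addition, preceded by a CellTiter-Fluor viability read; BG1-Luc-4E2 cells had received compound and 17beta-estradiol for 21.5 h at 37 C.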

[9] = qHTS assay to identify small molecule antagonists of the estrogen receptor alpha (ER-alpha) signaling pathway using the BG1 cell line - cell viability counter screen (AID 743081);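 further: compound given together with 17beta-estradiol as the ER stimulus; series mostly up to about 70 µM; nearly all actives have a fitted effect of over 45% in size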
Aromatase (Homo sapiens) = Aromatase (Homo sapiens) (UniProt P11511); experiment: qHTS assay to identify aromatase inhibitors (AID 743083); further: series mostly up to about 70 µM; nearly all actives have a fitted effect of over 55% in size

Measured: Potency

Chain of Aromatase (Homo sapiens) (P11511 whole entry, looked up): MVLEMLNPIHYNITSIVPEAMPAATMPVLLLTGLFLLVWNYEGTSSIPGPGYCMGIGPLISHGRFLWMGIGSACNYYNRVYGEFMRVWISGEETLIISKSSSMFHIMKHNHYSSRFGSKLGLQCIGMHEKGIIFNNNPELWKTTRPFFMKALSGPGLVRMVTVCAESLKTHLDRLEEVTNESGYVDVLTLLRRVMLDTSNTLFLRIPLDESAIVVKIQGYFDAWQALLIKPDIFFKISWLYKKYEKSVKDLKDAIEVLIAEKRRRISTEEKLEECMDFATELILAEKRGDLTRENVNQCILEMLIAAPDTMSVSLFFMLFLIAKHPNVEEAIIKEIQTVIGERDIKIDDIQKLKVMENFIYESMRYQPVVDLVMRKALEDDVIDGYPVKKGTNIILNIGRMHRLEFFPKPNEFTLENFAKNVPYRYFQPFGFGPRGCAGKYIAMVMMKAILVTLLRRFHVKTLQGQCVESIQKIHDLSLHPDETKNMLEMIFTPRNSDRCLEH
Chain of Estrogen receptor (Homo sapiens) (P03372 whole entry, looked up): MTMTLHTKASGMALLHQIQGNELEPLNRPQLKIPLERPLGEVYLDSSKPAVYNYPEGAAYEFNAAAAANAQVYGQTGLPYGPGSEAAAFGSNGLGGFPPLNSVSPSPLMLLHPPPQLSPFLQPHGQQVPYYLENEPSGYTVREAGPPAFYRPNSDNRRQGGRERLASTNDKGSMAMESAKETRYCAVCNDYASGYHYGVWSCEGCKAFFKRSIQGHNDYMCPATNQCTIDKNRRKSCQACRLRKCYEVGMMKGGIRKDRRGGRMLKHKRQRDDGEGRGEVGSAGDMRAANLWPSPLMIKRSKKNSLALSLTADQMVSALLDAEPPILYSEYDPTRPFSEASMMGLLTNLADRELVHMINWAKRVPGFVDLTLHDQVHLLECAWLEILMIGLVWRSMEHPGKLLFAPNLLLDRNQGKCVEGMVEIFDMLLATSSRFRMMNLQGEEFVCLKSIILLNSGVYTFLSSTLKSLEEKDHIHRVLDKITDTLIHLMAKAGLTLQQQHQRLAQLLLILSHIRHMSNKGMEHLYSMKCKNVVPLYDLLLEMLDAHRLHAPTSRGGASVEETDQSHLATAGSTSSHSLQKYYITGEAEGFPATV

Nc1cc(C(Cl)=C(Cl)Cl)c(S(N)(=O)=O)cc1S(N)(=O)=O
inactive: all assays above

CCCCCCCCCCCl
not listed: [8]
inactive: all other assays above

NCCNC(=O)c1ccc(Cl)cn1
not listed: [8]
inactive: all other assays above

C=C[Si](OC)(OC)OC
not listed: [8]
inactive: all other assays above

NC(=O)c1ncn([C@@H]2O[C@H](CO)[C@@H](O)[C@H]2O)c1N
inactive: all assays above

Cc1ccc(Nc2ccc(O)c3c2C(=O)c2ccccc2C3=O)cc1
not listed: [8]
inactive: all other assays above

CCN(CC)C(=O)c1ccc(O)c(OC)c1
not listed: [8]
inactive: all other assays above

CN(C)C(=O)Nc1ccccc1
not listed: [8]
inactive: all other assays above

C1CCCCCCCCCCC1
not listed: [8]
inactive: all other assays above

CC/C=C\C#N
not listed: [8]
inactive: all other assays above

CC(C)=CCC/C(C)=C/C(=O)O
not listed: [8]
inactive: all other assays above

CCO[Si](C)(OCC)OCC
not listed: [8]
inactive: all other assays above

CC(=O)O[C@H](CC(=O)[O-])C[N+](C)(C)C
inactive: all assays above

CCCOc1ccccc1-c1nc2n[nH]nc2c(=O)[nH]1
not listed: [8]
inactive: all other assays above

C=C(C)C(=O)OCCC(C)OC(=O)C(=C)C (configuration not stated)
inactive: all assays above

[O-][N+](=Nc1ccccc1)c1ccccc1
active: [7] 15 µM and 54.5 µM
not listed: [8]
inactive: all other assays above

O=[N+]([O-])c1ccc(Oc2ccc([N+](=O)[O-])cc2)cc1
not listed: [8]
inactive: all other assays above

COCc1ccc(COC)cc1
not listed: [8]
inactive: all other assays above

CC(C)(C)C(=O)/C=C/c1ccc(Cl)cc1
not listed: [8]
inactive: all other assays above

CC1(C)SC(C)(C)SC(C)(C)S1
not listed: [8]
inactive: all other assays above

Oc1cc(O)c2c(c1)O[C@H](c1ccc(O)c(O)c1)[C@H](O)C2
not listed: [8]
inactive: all other assays above

CCCCCC[C@@H](CCC)C(=O)O
not listed: [9]
inactive: all other assays above

CCCCNc1ccccc1
not listed: [8]
inactive: all other assays above

OC[C@H]1O[C@@H]2O[C@H]3[C@H](O)[C@@H](O)[C@@H](O[C@H]4[C@H](O)[C@@H](O)[C@@H](O[C@H]5[C@H](O)[C@@H](O)[C@@H](O[C@H]6[C@H](O)[C@@H](O)[C@@H](O[C@H]7[C@H](O)[C@@H](O)[C@@H](O[C@H]8[C@H](O)[C@@H](O)[C@@H](O[C@H]9[C@H](O)[C@@H](O)[C@@H](O[C@H]1[C@H](O)[C@H]2O)O[C@@H]9CO)O[C@@H]8CO)O[C@@H]7CO)O[C@@H]6CO)O[C@@H]5CO)O[C@@H]4CO)O[C@@H]3CO
inactive: [1] | [2] | [3] | [5] | [9] | Aromatase (Homo sapiens)

CC(CCO)CCCC(C)(C)O (configuration not stated)
active: [3] 27.3 µM
inactive: [1] | [2] | [5] | [9] | Aromatase (Homo sapiens)

O=S(=O)(O)c1ccccc1O
not listed: [5]
inactive: all other assays above
